Data reported in publication PMC8384837, “Expanding the binding specificity for RNA recognition by a PUF domain”.

Assays:
Experiment in all cases: yeast three-hybrid, YBZ-1, SC-Leu-His + 0.5 mM 3-AT, 4 days
Conditions in all cases: tags: N-Gal4 AD-HA kept; label: inside an RPR1-promoter hybrid RNA with tandem MS2 sites; ssRNA
[1] = target: PUM1 PUF domain R3-FWA (Homo sapiens, UniProt Q14671 828-1176, C935F;R936W;Q939A)
Method in brief: (§1)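 Pumilio-1 PUF domain libraries, randomized (NNK) at the three base-contacting residues of each repeat, were co-expressed with matching RNA elements from a centromeric plasmid in strain YBZ-1 (LexA–MS2 coat fusion, HIS3 reporter). Transformants were plated on SC-Leu (input) and SC-Leu-His + 0.5 mM 3-AT (selection) for four days, and repeat regions were PCR-amplified and Illumina-sequenced. The interaction score is the log2 change in variant frequency from input to selection, with pseudocount 1 where absent.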

[2] = target: PUM1 PUF domain R3-KRG (Homo sapiens, UniProt Q14671 828-1176, C935K;Q939G)
PUM1 PUF domain R3-KRG, sequence (Q14671 828-1176 C935K/Q939G): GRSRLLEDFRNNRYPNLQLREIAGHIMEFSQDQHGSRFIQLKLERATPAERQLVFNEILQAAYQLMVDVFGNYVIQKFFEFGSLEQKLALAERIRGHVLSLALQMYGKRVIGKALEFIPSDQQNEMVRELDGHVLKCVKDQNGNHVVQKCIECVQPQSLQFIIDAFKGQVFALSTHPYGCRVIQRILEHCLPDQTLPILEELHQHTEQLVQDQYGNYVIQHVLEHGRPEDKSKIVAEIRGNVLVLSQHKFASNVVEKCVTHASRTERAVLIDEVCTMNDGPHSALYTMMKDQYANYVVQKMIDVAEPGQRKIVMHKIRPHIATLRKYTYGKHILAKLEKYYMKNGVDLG
Method in brief: as §1

[3] = target: PUM1 PUF domain R3-RGR (Homo sapiens, UniProt Q14671 828-1176, C935R;R936G;Q939R)
PUM1 PUF domain R3-RGR, sequence (Q14671 828-1176 C935R/R936G/Q939R): as the sequence (Q14671 828-1176 C935K/Q939G) above, with K108R, R109G, G112R counted along it
Method in brief: as §1

[4] = target: PUM1 PUF domain R5-FHM (Homo sapiens, UniProt Q14671 828-1176, C1007F;R1008H;Q1011M)
PUM1 PUF domain R5-FHM, sequence (Q14671 828-1176 C1007F/R1008H/Q1011M): as the sequence (Q14671 828-1176 C935K/Q939G) above, with K108C, G112Q, C180F, R181H, Q184M counted along it
Method in brief: as §1

[5] = target: PUM1 PUF domain R5-FRY (Homo sapiens, UniProt Q14671 828-1176, C1007F;Q1011Y)
PUM1 PUF domain R5-FRY, sequence (Q14671 828-1176 C1007F/Q1011Y): as the sequence (Q14671 828-1176 C935K/Q939G) above, with K108C, G112Q, C180F, Q184Y counted along it
Method in brief: as §1

[6] = target: PUM1 PUF domain R5-FHE (Homo sapiens, UniProt Q14671 828-1176, C1007F;R1008H;Q1011E)
PUM1 PUF domain R5-FHE, sequence (Q14671 828-1176 C1007F/R1008H/Q1011E): as the sequence (Q14671 828-1176 C935K/Q939G) above, with K108C, G112Q, C180F, R181H, Q184E counted along it
Method in brief: as §1

[7] = target: PUM1 PUF domain R5-RAA (Homo sapiens, UniProt Q14671 828-1176, C1007R;R1008A;Q1011A)
PUM1 PUF domain R5-RAA, sequence (Q14671 828-1176 C1007R/R1008A/Q1011A): as the sequence (Q14671 828-1176 C935K/Q939G) above, with K108C, G112Q, C180R, R181A, Q184A counted along it
Method in brief: as §1

[8] = target: PUM1 PUF domain R7-RVQ (Homo sapiens, UniProt Q14671 828-1176, S1079R;N1080V;E1083Q)
PUM1 PUF domain R7-RVQ, sequence (Q14671 828-1176 S1079R/N1080V/E1083Q): as the sequence (Q14671 828-1176 C935K/Q939G) above, with K108C, G112Q, S252R, N253V, E256Q counted along it
Method in brief: as §1

[9] = target: PUM1 PUF domain R1-FGR (Homo sapiens, UniProt Q14671 828-1176, S863F;R864G;Q867R)
PUM1 PUF domain R1-FGR, sequence (Q14671 828-1176 S863F/R864G/Q867R): as the sequence (Q14671 828-1176 C935K/Q939G) above, with S36F, R37G, Q40R, K108C, G112Q counted along it
Method in brief: as §1

PUM1 PUF domain R3-FWA, sequence (Q14671 828-1176 C935F/R936W/Q939A): as the sequence (Q14671 828-1176 C935K/Q939G) above, with K108F, R109W, G112A counted along it

## GGCUAGAACUAGUGGAUCCCCCGGCGCCCGGCGGCUCGAGCCCGGGUAAGUGUAAUUAGUCUGCAUGCCGCCGGGCGCCAUGCCUGCAGGUCGACUCUAGAAAACAUG
[1]
  binding signal: 5.26 log2 enrichment (interaction score)
[2]
  binding signal: 2.07 log2 enrichment (interaction score)
[3]
  binding signal: 2.38 log2 enrichment (interaction score)

## GGCUAGAACUAGUGGAUCCCCCGGCGCCCGGCGGCUCGAGCCCGGGUAAGUGUGAAUAGUCUGCAUGCCGCCGGGCGCCAUGCCUGCAGGUCGACUCUAGAAAACAUG
[4]
  binding signal: 5.31 log2 enrichment (interaction score)

## GGCUAGAACUAGUGGAUCCCCCGGCGCCCGGCGGCUCGAGCCCGGGUAAGUGUCAAUAGUCUGCAUGCCGCCGGGCGCCAUGCCUGCAGGUCGACUCUAGAAAACAUG
[5]
  binding signal: 2.31 log2 enrichment (interaction score)
[6]
  binding signal: 4.41 log2 enrichment (interaction score)
[7]
  binding signal: 2.68 log2 enrichment (interaction score)

## GGCUAGAACUAGUGGAUCCCCCGGCGCCCGGCGGCUCGAGCCCGGGUAAGUUUAAAUAGUCUGCAUGCCGCCGGGCGCCAUGCCUGCAGGUCGACUCUAGAAAACAUG
[8]
  binding signal: 3.81 log2 enrichment (interaction score)

## GGCUAGAACUAGUGGAUCCCCCGGCGCCCGGCGGCUCGAGCCCGGGUAAGUGUAAAUUGUCUGCAUGCCGCCGGGCGCCAUGCCUGCAGGUCGACUCUAGAAAACAUG
[9]
  binding signal: 3.11 log2 enrichment (interaction score)

## GGCUAGAACUAGUGGAUCCCCCGGCGCCCGGCGGCUCGAGCCCGGGUAAGUGUAAAUCGUCUGCAUGCCGCCGGGCGCCAUGCCUGCAGGUCGACUCUAGAAAACAUG
[9]
  binding signal: 0.54 log2 enrichment (interaction score)
